Experimental data: the supplement of paper PMC6555819

Tests used:
Test in all cases: PBM binding z-score (relative to random genomic background probes); higher = stronger binding; sequences stand for … in GC…GCGATTGACAGCGTAGAATGAAGG
[1] = tested on: RARb homodimer (NR concentration 270 nM)
Procedure, shortened: (§1)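 Probes were double-stranded and carried 34-nt variable regions with direct-repeat seeds, single-nucleotide variants, half-site ablations and random human genomic background sequences, printed on custom Agilent 4×180K protein-binding microarrays. Arrays were incubated 1 h with ligand-free nuclear receptor dimers in PBS pH 7.4, 2% milk, 0.02% Triton X-100, 1 mM DTT, 0.2 mg/mL BSA and 0.4 mg/ml salmon testes DNA. Antibodies against each partner (one per run) detected binding, and scanned fluorescence was regression-normalized. Binding z-scores use the random background probes as reference.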

[2] = tested on: RARg:RXRa (NR concentration 270 nM, RXRa partner concentration 90 nM)
Procedure, shortened: as §1

[3] = tested on: RARg homodimer (NR concentration 270 nM)
Procedure, shortened: as §1

[4] = tested on: RXRa DBDmut IVT, anti-RXR (DBD mutation: RXRa K156A/R161A, NR concentration 90 nM)
Procedure, shortened: as §1

[5] = tested on: RXRa homodimer (NR concentration 180 nM)
Procedure, shortened: as §1

[6] = tested on: THRa:RXRa (NR concentration 90 nM, RXRa partner concentration 90 nM)
Procedure, shortened: as §1

[7] = tested on: THRa homodimer (NR concentration 90 nM)
Procedure, shortened: as §1

[8] = tested on: VDR homodimer (NR concentration 270 nM)
Procedure, shortened: as §1

CCTCGGATGACAACAGGAGGTCAGAGCTGCCAGA gave a PBM binding z-score [1] of 3, a PBM binding z-score [2] of 2.24 and a PBM binding z-score [3] of 1.91. The PBM binding z-score [4] was -0.48, the PBM binding z-score [5] was 2.01 and the PBM binding z-score [6] was 1.92. For the same sequence, the PBM binding z-score [7] was 0.407 and the PBM binding z-score [8] was 0.749.

CCTGCTAGGTCAATCGTCAGCTAAAGCAGCTCGC gave a PBM binding z-score [1] of 2.83, a PBM binding z-score [2] of 3.59 and a PBM binding z-score [3] of 4.42. The PBM binding z-score [4] was 1.78, the PBM binding z-score [5] was 2.15 and the PBM binding z-score [6] was 2.11. The PBM binding z-score [7] was 0.36 and the PBM binding z-score [8] was -0.0155.

Work on ATCGAAATGTCGAAGGTGAGTATACCCACCCGAA yielded a PBM binding z-score [1] of -0.167, a PBM binding z-score [2] of 0.233 and a PBM binding z-score [3] of 0.587. It also gave a PBM binding z-score [4] of -0.753, a PBM binding z-score [5] of 0.434 and a PBM binding z-score [6] of -0.023. It also gave a PBM binding z-score [7] of -0.43 and a PBM binding z-score [8] of -0.0115.

Work on AGTCAAAGTTCAGGACGAGGTTACGTAAAGCACG yielded a PBM binding z-score [1] of 3.96, a PBM binding z-score [2] of 5.81 and a PBM binding z-score [3] of 5.25. For the same sequence, the PBM binding z-score [4] was 3.2, the PBM binding z-score [5] was 4.19 and the PBM binding z-score [6] was 3.92. For the same sequence, the PBM binding z-score [7] was 1.81 and the PBM binding z-score [8] was 3.15.

CCTACTGGGCCAAAAAGGTCATTGAAGCCGATAA gave a PBM binding z-score [1] of 4.33, a PBM binding z-score [2] of 4.98 and a PBM binding z-score [3] of 4.29. The PBM binding z-score [4] was 0.615, the PBM binding z-score [5] was 5.31 and the PBM binding z-score [6] was 3.08. The PBM binding z-score [7] was 0.418 and the PBM binding z-score [8] was 2.58.

GCAACGAGGGCAAAGTTGATAGCATCTGTCGACG gave a PBM binding z-score [1] of 0.991, a PBM binding z-score [2] of 1.89 and a PBM binding z-score [3] of 1.57. It also gave a PBM binding z-score [4] of 2.62, a PBM binding z-score [5] of 1.81 and a PBM binding z-score [6] of 1.19. It also gave a PBM binding z-score [7] of -0.191 and a PBM binding z-score [8] of 1.21.

For CAAACAAGGTCAAGAGGTCAAAGTCCGCTTCCCG, the PBM binding z-score [1] was 6.24, the PBM binding z-score [3] was 8.91 and the PBM binding z-score [4] was 3.92. For the same sequence, the PBM binding z-score [7] was 3.28 and the PBM binding z-score [8] was 5.74.

In the case of CTACCAAGGTGAACAAGGTCGCTGATTACTATTC, the PBM binding z-score [1] is reported as 2.04, the PBM binding z-score [2] is reported as 1.88 and the PBM binding z-score [3] is reported as 1.55. It also gave a PBM binding z-score [4] of 0.77, a PBM binding z-score [5] of 1.8 and a PBM binding z-score [6] of 3.28. The PBM binding z-score [7] was 1.81 and the PBM binding z-score [8] was 1.27.

For CCTTACGGGTCACTCCAGTTTATAGCATCGGAGT, the PBM binding z-score [1] was 2.7, the PBM binding z-score [2] was 4.06 and the PBM binding z-score [3] was 4.22. For the same sequence, the PBM binding z-score [4] was 1.78, the PBM binding z-score [5] was 3.83 and the PBM binding z-score [6] was 4.11. It also gave a PBM binding z-score [7] of 0.161 and a PBM binding z-score [8] of 2.06.

For AGAACGAGGGCCCGCTGAGTTGATAGCAGAGTAG, the PBM binding z-score [1] was -1.16, the PBM binding z-score [2] was -0.775 and the PBM binding z-score [3] was -0.722. It also gave a PBM binding z-score [4] of -0.659, a PBM binding z-score [5] of -0.399 and a PBM binding z-score [6] of -1.6. It also gave a PBM binding z-score [7] of -0.89 and a PBM binding z-score [8] of -0.586.

Sequence GCGACTGTGGCATCAGCAGGTTACCATAACTTAA has a PBM binding z-score [1] of 0.205, a PBM binding z-score [2] of -0.1 and a PBM binding z-score [3] of -0.291. For the same sequence, the PBM binding z-score [4] was -0.209, the PBM binding z-score [5] was 0.187 and the PBM binding z-score [6] was 0.277. The PBM binding z-score [7] was 0.0891 and the PBM binding z-score [8] was -0.501.

AATACAGGGTCAACGTAGGCCAGAGTACGCACAG was tested, and the PBM binding z-score [1] was 3.8, the PBM binding z-score [2] was 6.08 and the PBM binding z-score [3] was 5.84. It also gave a PBM binding z-score [4] of 3.18, a PBM binding z-score [5] of 6.81 and a PBM binding z-score [6] of 4.35. The PBM binding z-score [7] was 1.24 and the PBM binding z-score [8] was 3.28.

Work on CTAACTAGGTCATTGACAGGACAGTGAATAGTAA yielded a PBM binding z-score [1] of 2.61, a PBM binding z-score [2] of 4.49 and a PBM binding z-score [3] of 4.43. For the same sequence, the PBM binding z-score [4] was 2.41, the PBM binding z-score [5] was 2.33 and the PBM binding z-score [6] was 2.85. It also gave a PBM binding z-score [7] of 0.816 and a PBM binding z-score [8] of 1.14.

In the case of ATACCAAAGTGATCGTGAGGTCGTTGATACTAAC, the PBM binding z-score [1] is reported as 1.13, the PBM binding z-score [2] is reported as 0.445 and the PBM binding z-score [3] is reported as 0.273. For the same sequence, the PBM binding z-score [4] was 1.02, the PBM binding z-score [5] was 0.855 and the PBM binding z-score [6] was 2.76. It also gave a PBM binding z-score [7] of 2.01 and a PBM binding z-score [8] of 3.16.

TCTATTAGATGATTAGGGCAACCGAAACAGCGGA was tested, and the PBM binding z-score [1] was 0.19, the PBM binding z-score [2] was 0.609 and the PBM binding z-score [3] was 0.575. It also gave a PBM binding z-score [4] of 1.02, a PBM binding z-score [5] of 0.432 and a PBM binding z-score [6] of 0.35. The PBM binding z-score [7] was -0.055 and the PBM binding z-score [8] was 0.272.

For TTACCAAGGTGAGCTGGGGTCGTTGATCCAACTC, the PBM binding z-score [1] was 1.42, the PBM binding z-score [2] was 1.31 and the PBM binding z-score [3] was 0.493. It also gave a PBM binding z-score [4] of -0.222, a PBM binding z-score [5] of 2.1 and a PBM binding z-score [6] of 4.38. It also gave a PBM binding z-score [7] of 1.23 and a PBM binding z-score [8] of 1.84.

Work on ACGATTAGTTGACTTAGGGCAACCGATACGACGC yielded a PBM binding z-score [1] of 0.941, a PBM binding z-score [2] of 0.65 and a PBM binding z-score [3] of 0.654. For the same sequence, the PBM binding z-score [4] was 0.0967, the PBM binding z-score [5] was 0.512 and the PBM binding z-score [6] was 1.43. For the same sequence, the PBM binding z-score [7] was 0.264 and the PBM binding z-score [8] was -0.201.

In the case of TCTATTAGTTGATTAGGGCAACCTAAACAGCGGA, the PBM binding z-score [1] is reported as 0.947, the PBM binding z-score [2] is reported as 0.824 and the PBM binding z-score [3] is reported as 0.799. It also gave a PBM binding z-score [4] of 0.995, a PBM binding z-score [5] of 0.669 and a PBM binding z-score [6] of 0.862. The PBM binding z-score [7] was 0.4 and the PBM binding z-score [8] was 0.145.
